The list is not random: actives were taken first. Their share in the collection is about 1.1%.
LRH-1 inv ag = LRH-1 (NR5A2) inverse agonists, primary screen, cell-based, luminescence, HEK293T, StAR-luciferase reporter; Nuclear receptor subfamily 5 group A member 2 (Homo sapiens), O00482; LRH-1 transfected, 24 h; inhibition, % at 3.6 µM; actives 0.13% (n = 360,000); AID 602396, 2012;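 active = inhibition above the mean inhibition of all tested compounds plus 3 SD, cut at about 73% in these data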
SRC1 inh = SRC1 coactivator transcriptional activity inhibitors, primary screen, cell-based, luminescence | HEK293 GAL4-SRC1 luciferase reporter | AID 588354, 2011 | Nuclear receptor coactivator 1 (Homo sapiens), Q15788 | actives 0.12% (n = 360,000) | inhibition, % at 3.6 µM;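 active = inhibition above the campaign mean plus 3 SD, with each screening campaign given its own cutoff, cut at about 60% in these data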
Target sequence (Q15788 whole entry, looked up, the tested form may be a part): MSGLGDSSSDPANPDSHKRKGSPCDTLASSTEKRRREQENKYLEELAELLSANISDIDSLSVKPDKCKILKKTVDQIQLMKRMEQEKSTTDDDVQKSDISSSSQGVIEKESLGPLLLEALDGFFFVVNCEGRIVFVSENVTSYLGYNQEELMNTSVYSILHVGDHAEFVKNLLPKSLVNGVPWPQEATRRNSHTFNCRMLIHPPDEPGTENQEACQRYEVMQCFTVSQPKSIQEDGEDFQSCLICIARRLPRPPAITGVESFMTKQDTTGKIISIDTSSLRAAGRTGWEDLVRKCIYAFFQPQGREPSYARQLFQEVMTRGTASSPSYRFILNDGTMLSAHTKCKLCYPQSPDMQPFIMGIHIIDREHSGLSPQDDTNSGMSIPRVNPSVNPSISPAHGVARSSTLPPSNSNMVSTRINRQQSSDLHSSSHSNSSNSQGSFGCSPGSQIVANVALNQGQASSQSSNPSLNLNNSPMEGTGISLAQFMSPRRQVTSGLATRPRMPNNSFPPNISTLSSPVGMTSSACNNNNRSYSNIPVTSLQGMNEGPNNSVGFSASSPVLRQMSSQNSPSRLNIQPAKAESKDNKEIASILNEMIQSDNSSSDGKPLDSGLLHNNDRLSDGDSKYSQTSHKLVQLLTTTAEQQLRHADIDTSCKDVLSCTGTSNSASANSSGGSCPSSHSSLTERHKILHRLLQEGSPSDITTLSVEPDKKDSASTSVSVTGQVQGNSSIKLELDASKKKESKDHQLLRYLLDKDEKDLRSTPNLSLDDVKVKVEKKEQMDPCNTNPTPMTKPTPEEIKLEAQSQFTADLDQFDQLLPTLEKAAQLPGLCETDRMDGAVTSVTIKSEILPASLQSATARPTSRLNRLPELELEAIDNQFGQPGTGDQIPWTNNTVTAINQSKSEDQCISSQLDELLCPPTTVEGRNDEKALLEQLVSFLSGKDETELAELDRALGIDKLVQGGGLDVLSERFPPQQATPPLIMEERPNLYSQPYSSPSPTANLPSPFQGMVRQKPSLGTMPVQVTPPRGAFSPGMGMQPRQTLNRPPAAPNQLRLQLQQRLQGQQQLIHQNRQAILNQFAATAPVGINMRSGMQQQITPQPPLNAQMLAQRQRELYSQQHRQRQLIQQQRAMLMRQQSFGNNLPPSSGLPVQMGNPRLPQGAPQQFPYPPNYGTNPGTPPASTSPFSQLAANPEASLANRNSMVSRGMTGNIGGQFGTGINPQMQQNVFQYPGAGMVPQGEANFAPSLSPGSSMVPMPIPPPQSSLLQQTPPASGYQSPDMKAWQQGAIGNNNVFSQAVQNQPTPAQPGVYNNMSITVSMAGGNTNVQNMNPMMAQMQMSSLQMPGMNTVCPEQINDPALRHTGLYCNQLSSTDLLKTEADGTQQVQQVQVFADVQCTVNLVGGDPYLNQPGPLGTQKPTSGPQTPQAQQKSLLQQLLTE
GalR3 antag = GalR3 antagonists in HEK293 cells, primary screen, cell-based, fluorescence readout. inhibition, % at 3 µM. HEK293 GalR3-CNG cAMP membrane potential fluorescence; galR3 body fused to GalR1 C-terminus. Galanin receptor type 3 (Homo sapiens), O60755. actives 0.44% (n = 360,000);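 active = inhibition above the screen-wide average plus 3 SD, cut at about 13% in these data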;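 note: forskolin and galanin both at EC90 stimulate the cells; cAMP rise reported by CNG channel membrane potential dye signal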
COUP-TFII inh = NR2F2 transcriptional activity inhibitors, primary screen, cell-based, luciferase reporter, HEK293T, luminescence | HEK293T NGFI-A luciferase reporter | inhibition, % at 8.6 µM | actives 0.7% (n = 370,000) | AID 686940, 2013;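 active = inhibition above a per-plate cutoff, mean inhibition of test wells between control levels plus 3 SD, cut at about 38% in these data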;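 note: cells cotransfected with COUP-TFII expression vector driving the NGFI-A reporter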
NCOA3 inh = SRC3 coactivator transcriptional activity inhibitors, primary screen, cell-based, luminescence; HEK293 GAL4-SRC3 luciferase reporter; AID 588352, 2011; inhibition, % at 3.6 µM; actives 0.17% (n = 360,000); Nuclear receptor coactivator 3 (Homo sapiens), Q9Y6Q9;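 active = inhibition above a per-campaign cutoff, the mean of all compounds plus 3 SD, cut at about 60% in these data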;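 note: higher means less SRC3-driven luciferase light from the GAL4 reporter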
NCOA2 inhibitor = inhibition of GAL4-SRC2 driven luciferase reporter, primary screen, SRC2 inhibitor project, cell-based, luminescence | AID 651957, 2012 | HEK293 GAL4-SRC2 luciferase reporter | inhibition, % at 9 µM | Nuclear receptor coactivator 2 (Homo sapiens), Q15596 | actives 0.17% (n = 370,000);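 active = inhibition above the mean inhibition of all tested compounds plus 3 SD, set per campaign, cut at about 52% in these data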
GalR3 antag conf = GalR3 antagonist hit confirmation, cell-based, fluorescence, triplicate. shares compounds with GalR3 antag. HEK293 GalR3 CNG cAMP biosensor, membrane potential fluorescence; galR3 fused to GalR1 carboxy tail; challenged with forskolin and galanin at EC90. inhibition, % at 3 µM. actives 59% (n = 1,600);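 active = inhibition above the primary screen's cutoff, the mean inhibition of all screened compounds plus 3 SD, cut at about 13% in these data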
HEK-CNG parental = nonspecific cAMP agonists in parental HEK-CNG cells, counter-screen for GalR3 antagonist project, cell-based, fluorescence, high throughput. HEK293-CNG parental cells, cAMP membrane potential fluorescence; normalised: DMSO wells 0%, forskolin wells 100%. actives 10% (n = 1,600). AID 652268, 2013. shares compounds with GalR3 antag. activation, % at 3 µM; in the data active = activation above about 1.3%
VP16 Luc counter = Gal4-VP16 luciferase reporter inhibitors, counter-screen for COUP-TFII antagonist project, cell-based, luminescence, HEK293 | actives 25% (n = 2,500) | shares compounds with COUP-TFII inh | inhibition, % at 8.5 µM; in the data active = inhibition above about 13%
NR2F2 inh conf = NR2F2 transcriptional activity inhibitors, confirmation, cell-based, luciferase reporter, HEK293, triplicate; shares compounds with COUP-TFII inh; HEK293 NGFI-A luciferase reporter, luminescence; inhibition, % at 8.5 µM; actives 45% (n = 2,500);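 active = mean inhibition over three repeats above a set limit taken from the earlier primary screen, cut at about 38% in these data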
Each line names hits and unclear results; the compound was inactive in the other large screens (follow-up assays come after a bar, where shown).

O=C(COCc1ccccc1)N1CC[C@H]2[C@H](CCCN2Cc2cc(F)cc(F)c2)C1	none (no result: LRH-1 inv ag, SRC1 inh, GalR3 antag, NCOA3 inh)
O=C1c2ccccc2C(=O)c2c(Nc3ccc(CCO)cc3)ccc(O)c21	none
Cc1ncoc1C(=O)NC1CCCc2c1cnn2-c1ccc(C(C)(C)C)cc1 (stereo not drawn)	GalR3 antag 101.6, COUP-TFII inh 60.3 | GalR3 antag conf 110.8 | HEK-CNG parental inactive | VP16 Luc counter inactive | NR2F2 inh conf 65.3
Cc1cc(C)nc(SCC(=O)Nc2ccnc3ccccc23)n1	GalR3 antag 55, COUP-TFII inh 65 | GalR3 antag conf 121 | HEK-CNG parental inactive | VP16 Luc counter inactive | NR2F2 inh conf 60
CCOC(=O)[C@@]12CCCC=C1N(CCc1ccc(Cl)cc1)C(=O)[C@H]2CC(=O)N1CCCCC1	none (no result: LRH-1 inv ag, SRC1 inh, GalR3 antag, NCOA3 inh)
CC(C)n1cnc2c(N(C)c3cccc(Cl)c3)nc(N(CCO)CCO)nc21	none (no result: GalR3 antag) | GalR3 antag conf inactive | HEK-CNG parental inactive
CC(=O)N1CCc2cc(S(=O)(=O)NCCC3=CCCCC3)ccc21	GalR3 antag 82.0, COUP-TFII inh 46.8 | GalR3 antag conf 79.9 | HEK-CNG parental inactive | VP16 Luc counter inactive | NR2F2 inh conf inactive
CCOc1ccc(Oc2c(Cl)cnn(Cc3cccc4ccccc34)c2=O)cc1	none (no result: LRH-1 inv ag, SRC1 inh, GalR3 antag, NCOA3 inh)
O=C(CSC1=NCCS1)Nc1ccnc2ccccc12	GalR3 antag 99, COUP-TFII inh 41 | GalR3 antag conf 109 | HEK-CNG parental inactive | VP16 Luc counter inactive | NR2F2 inh conf 51
O=C(COc1ccc(Cl)cc1)Nc1ccc(CN2CCOCC2)cc1	none
C[n+]1ccn(CC(=O)c2cccs2)c1	none
COc1ccc(NC(=O)C2Cc3c(-c4ccc5c(c4)OCO5)ccnc3O2)cc1OC (stereo not drawn)	GalR3 antag 66, COUP-TFII inh 66 | GalR3 antag conf 74 | HEK-CNG parental inactive | VP16 Luc counter inactive | NR2F2 inh conf 57
CCC1CCCCN1C(=O)c1cc(COc2ccc3ncccc3c2)on1 (stereo not drawn)	GalR3 antag 71, COUP-TFII inh 72 | GalR3 antag conf 112 | HEK-CNG parental inactive | VP16 Luc counter inactive | NR2F2 inh conf 66
CCC[C@H](/C=C/C(=O)OC(C)(C)C)Sc1ccc(OC)cc1	none (no result: LRH-1 inv ag, SRC1 inh, GalR3 antag, NCOA3 inh)
COCCN1CCN(C(=O)c2ccc3nc(Cc4ccc(OC)c(OC)c4)oc3c2)CC1	GalR3 antag 87.5, COUP-TFII inh 49.3 | GalR3 antag conf 48.0 | HEK-CNG parental inactive | VP16 Luc counter inactive | NR2F2 inh conf 48.5
CC(=O)CC[C@@H]1CC[C@]2(CCCN(S(=O)(=O)C3CCCCC3)C2)O1	none (no result: LRH-1 inv ag, SRC1 inh, GalR3 antag, NCOA3 inh)
Cn1cc(C2(c3c[nH]c4ccccc34)CCN(C(=O)OC(C)(C)C)CC2)c2ccccc21	none (no result: LRH-1 inv ag, SRC1 inh, GalR3 antag, NCOA3 inh)
CCn1nc(C(=O)NNC(=O)CCOc2cc(C)ccc2C)c2ccccc2c1=O	none
O=C(NNc1ccnc2cc(Cl)ccc12)C1CCCCC1	GalR3 antag 27.0, COUP-TFII inh 56.9 | GalR3 antag conf 111.6 | HEK-CNG parental inactive | VP16 Luc counter 13.0 | NR2F2 inh conf 65.2
O=c1c2c(n3cnnc3n1-c1ccccc1)-c1ccccc1CC21CCCC1	none
CCN(C[C@H]1[C@@H](c2ccc(C3=CCCC3)cc2)[C@H](CO)N1c1nc(C)c(C)s1)S(=O)(=O)c1ccccc1[N+](=O)[O-]	none (no result: LRH-1 inv ag, SRC1 inh, GalR3 antag, NCOA3 inh)
Cc1ccc(-c2csc(N/N=C/c3ccco3)n2)cc1	none
Cc1cc(NC(=O)Cc2ccccc2)c2ccccc2n1	GalR3 antag 13, COUP-TFII inh 58 | GalR3 antag conf 65 | HEK-CNG parental inactive | VP16 Luc counter inactive | NR2F2 inh conf 39
C=CCNc1ncnc2c1cnn2-c1ccc(C)cc1C	none
Cc1cc(N2CCN(c3nc4ccccc4s3)CC2)n2ncnc2n1	GalR3 antag 24, COUP-TFII inh 68 | GalR3 antag conf 37 | HEK-CNG parental inactive | VP16 Luc counter inactive | NR2F2 inh conf 71
COc1ccc(C(=O)Nc2ccc(S(=O)(=O)N3CCc4ccccc43)cc2)cc1	GalR3 antag 30, COUP-TFII inh 59 | GalR3 antag conf 86 | HEK-CNG parental inactive | VP16 Luc counter inactive | NR2F2 inh conf 42
CC(=O)OC[C@]12CC[C@H]3[C@@](C)(CC[C@H]4C(C)(C)CCC[C@]34C)[C@@H]1CC(C1=CC(=O)OC1O)O2 (stereo partly drawn)	LRH-1 inv ag 102.5, SRC1 inh 79.6, GalR3 antag 30.1, COUP-TFII inh 81.6, NCOA3 inh 85.0, NCOA2 inhibitor 79.8 | GalR3 antag conf 43.7 | HEK-CNG parental 1.8 | VP16 Luc counter 92.5 | NR2F2 inh conf 104.8
Cc1sc2ncnc(NC3CCN(Cc4ccccc4)CC3)c2c1C	GalR3 antag 83, COUP-TFII inh 56 | GalR3 antag conf 102 | HEK-CNG parental 1.2 | VP16 Luc counter inactive | NR2F2 inh conf 52
CC(Sc1nnc(NC2CC2)s1)C(=O)Nc1ccc(N2CCOCC2)cc1 (stereo not drawn)	none
CN(CCOc1ccc(Cl)cc1)C(=O)c1cccc(S(=O)(=O)N2CCN(Cc3ccccc3)CC2)c1	GalR3 antag 31, COUP-TFII inh 67 | GalR3 antag conf 84 | HEK-CNG parental inactive | VP16 Luc counter 15 | NR2F2 inh conf 58
O=C(CNC(=O)c1ccccc1F)NCCN1C(=O)S/C(=C\c2ccc3c(c2)OCO3)C1=O	none
